# Screening data: PubChem BioAssay, National Center for Advancing Translational Sciences (NCATS)
# The list is not random: actives were taken first. Their share in the collection is about 22%.
# Pf growth 48h: inhibits P. falciparum growth in the first generation, 48 h. P. falciparum luciferase growth in erythrocytes, 48 h. Potency, µM (top dose mostly 28.7 µM), for inactives: top-dose activity change, negative = inhibition, usual class: inhibitors. actives 5.9% (n = 310,000); also: potency is read from the fitted curve at half-maximal effect; % is scaled to controls: 0 for no effect and ±100 for the full control effect
#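 Cell-based growth assay: transgenic P. falciparum expressing firefly luciferase, cultured in red cells within RPMI 1640 containing 0.5% w/v Albumax, 24 mM bicarbonate and gentamycin. A drop in luciferase activity indicates inhibition.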
# LmPK inh: inhibitors of Leishmania mexicana pyruvate kinase; Q27686; purified LmPK, Kinase-Glo ATP luminescence, 1 h; Potency, µM (doses to about 57.5 µM), inactives show top-dose activity change, negative = inhibition, usual class: inhibitors; actives 0.37% (n = 290,000); also: potency is read from the fitted curve at half-maximal effect; % is scaled to controls: 0 for no effect and ±100 for the full control effect
# Target sequence (Q27686 whole entry, looked up): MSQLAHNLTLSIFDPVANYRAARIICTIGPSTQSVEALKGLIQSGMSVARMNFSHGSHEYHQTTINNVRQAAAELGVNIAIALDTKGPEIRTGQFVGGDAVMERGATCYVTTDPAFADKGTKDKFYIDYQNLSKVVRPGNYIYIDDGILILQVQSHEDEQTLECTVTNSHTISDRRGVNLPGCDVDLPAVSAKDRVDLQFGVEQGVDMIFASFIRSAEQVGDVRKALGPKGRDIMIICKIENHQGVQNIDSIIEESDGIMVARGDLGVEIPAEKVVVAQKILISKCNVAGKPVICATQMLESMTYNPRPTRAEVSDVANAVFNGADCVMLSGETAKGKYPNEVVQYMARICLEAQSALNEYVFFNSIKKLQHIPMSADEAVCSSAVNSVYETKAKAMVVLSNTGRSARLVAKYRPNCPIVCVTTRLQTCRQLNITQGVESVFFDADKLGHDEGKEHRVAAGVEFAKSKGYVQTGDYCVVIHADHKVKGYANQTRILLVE
#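 ATP generated from ADP (0.1 mM) and PEP (0.5 mM) by 0.1 nM LmPK over 1 h at room temperature (pH 7.2 imidazole buffer) was detected by coupled luciferase luminescence. Values were normalized to uninhibited and no-enzyme wells.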
# Shiga inhibitor: blocks Shiga toxin action in Vero cells | AID 2315 | Vero cells, Shiga toxin protein synthesis inhibition reporter | actives 9.2% (n = 290,000) | inhibition, % at 38.7 µM; in the data active = inhibition mostly above about 28%, no sharp cut-off; inactive = mostly below about 43%; also: 0% is about no effect
# Pf growth 96h: P. falciparum growth inhibition at 96 hour, primary screen for plastid delayed-death inhibitors; AID 504834; actives 6.9% (n = 320,000); P. falciparum luciferase reporter growth, 96 h; Potency, µM (top dose mostly 28.7 µM), inactives show at the highest dose activity change, negative = inhibition, hits mostly inhibitors; also: potency is read from the fitted curve at half-maximal effect; % is scaled to controls: 0 for no effect and ±100 for the full control effect
#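 Cell-based qHTS: luciferase-tagged P. falciparum in erythrocytes (2% hematocrit, 0.05% parasitemia final) incubated with compounds for 96 hours, 37 C, 5% CO2; luciferase detection reagent then added and luminescence measured.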
# Cycloheximide cs: affects cycloheximide protein synthesis inhibition readout, counter-screen. cell reporter, cycloheximide protein synthesis inhibition counterscreen. max response, %. actives 12% (n = 300,000); in the data active = max response mostly above about 13%, no sharp cut-off; inactive = mostly below about 14%; also: read at 38.3 µM for the half of the compounds with a filed dose; 0% is about no effect
# * hit, by the source's call; u = inconclusive; x = no result shown; [ ] = another dose, or the depositor's remark. Unless noted, calls follow the shape of the dose curve; as a rule, active = well fitted inhibition curve with a large enough effect; inconclusive = small, poorly fitted or top-dose-only effect, or another doubt; inactive = no such curve, though single readings can be large or run the other way.
SMILES,Pf growth 48h,LmPK inh,Shiga inhibitor,Pf growth 96h,Cycloheximide cs
O=C(NNC(=O)c1cc(-c2cccnc2)nc2ccccc12)Nc1ccc(Cl)cc1,u,-3%,36,u,45*
COc1cc(CN(C(=O)c2cc3ccccc3oc2=O)C2CCS(=O)(=O)C2)cc(OC)c1OC (stereo not drawn),11%,0%,30,u,28*
COCCN(C(=O)COC(=O)CCCOc1ccccc1)c1c(N)n(Cc2ccccc2)c(=O)[nH]c1=O,7%,x,x,3%,x
CCCCN=C1NN=C(c2ccc(C)c(C)c2)CS1,u,2%,87*,u,44*
COc1cccc(C(=O)N(C)CC(=O)Nc2ccc(F)c(F)c2F)c1,14%[0.00184 µM],2%,-7,17%,-6
Cc1ccc(C2=NN3C(=O)c4ccccc4C3C2)cc1 (stereo not drawn),u,0%,57*,8.3µM*,55*
CN(C(=O)c1ccc(NC(=O)Cc2ccc(NC(=O)C3CCCN(C(=O)CCc4ccccc4)C3)cc2)cc1)C1CC1 (stereo not drawn),13µM*,x,x,u,x
Cc1nn(Cc2ccccc2)c2c1C(c1ccc(Cl)cc1)C(C#N)=C(N)O2 (stereo not drawn),u,3%,1,1.2µM*,6
CCN(Cc1nc2ccccc2c(=O)[nH]1)C(=O)c1ccc(C)c(NC(=O)c2ccco2)c1,-29%,x,x,13µM*,x
CC1(C)c2ccccc2-n2c1cc1oc(=O)cc(O)c1c2=O,-17%,-1%,-5,-21%,-2
COc1ccc(CCNC(=O)CCS(=O)(=O)c2ccc3nc(C)sc3c2)cc1OC,16%,-8%,-2,1%,-2
CC1(C)Nc2ccc(O)cc2-c2c1ssc2=S,u,0%,-4,8.3µM*,-2
CCOC(=O)c1ccc(NC(=O)Nc2ccccn2)cc1,134%,-8%,61*,u,24*
Cc1sc2nc(-c3cccs3)oc(=O)c2c1C,-10%[0.00184 µM],1%,136*,13%,43*
COc1cc(S(=O)(=O)NCC(c2ccco2)N2CCCCC2)ccc1NC(C)=O (stereo not drawn),u,x,x,-21%,x
COc1ccc(-c2nc(CN3CCC(C(=O)N4CCc5ccccc54)CC3)c(C)o2)cc1OC,x,11%,-13,8%,-4
COc1ccc(S(=O)(=O)N(CC(=O)N/N=C/c2cccs2)c2cc(C)cc(C)c2)cc1OC,u,0%,25,u,0
COC(=O)CCCC1=CC2=CC(=O)C(C)(OC(=O)c3cccs3)C(=O)C2=CN1CCc1c[nH]c2ccccc12 (stereo not drawn),8.3µM*,-6%[11.5 µM],1,10µM*,-2
CC(C)c1ccc(/C=N/N2CCCCC2)cc1,77%,0%,139*,6%,31*
COc1ccccc1NC(=O)CSc1nnc(COc2ccccc2C)o1,15%,-3%,-5,-7%,2
CCCCOC(=O)Nc1nnc(-c2ccccc2OC)s1,u,6%,-9,u,-1
CC1CN(C(=S)NC(=O)c2ccc(Cl)cc2)CC(C)O1 (stereo not drawn),u,0%,-4,28%,-2
O=C(CS(=O)(=O)Cc1ccccc1)Nc1nc2c(s1)CCCC2,7%,-7%,31,x,-3
C=CCN(CC=C)C(=O)c1cccc(OC2CCN(S(=O)(=O)N(C)C)CC2)c1,-9%,-1%,-20,u,2
CC(NC(=O)C1=CC=CN2CCS(=O)(=O)N=C12)c1ccc(Cl)cc1Cl (stereo not drawn),-28%,x,x,u,x
COc1cc2c(C(=O)N3CCN(c4ccccc4F)CC3)cn(C)c(=O)c2cc1OC,u,5%,-5,u,-5
Cc1cccc(N(C(=O)c2cnc3n(c2=O)CCS3)C2CCCCC2)c1,8%,0%,11,164%,-2
Cc1ccc(OCc2nc(-c3ccccn3)n[nH]2)cc1,43%,-3%,52,x,32*
